# Measurements from PubChem BioAssay (NCATS).
# Records with an inconclusive call do not appear. Where a call stands in place of a potency, no number is given. Some structures have more than one record in an assay (separate samples or runs), and their calls can disagree. The source made the active and inactive calls. Unless noted, calls follow the shape of the dose curve; as a rule, active = well fitted curve in the direction sought with a large enough effect; inconclusive = small, poorly fitted or top-dose-only effect, or another doubt; inactive = no such curve, though single readings can be large; an effect the other way counts as inactive or inconclusive.
# Tests used:
# [1] = qHTS for Inhibitors of Plasmodium falciparum (DD2) proliferation (AID 504314);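 also: parasite DNA measured by SYBR Green fluorescence after red cell lysis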
# Outline: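 Fluorescence read-out (ex 485/em 535 nm) of SYBR Green-stained parasite DNA quantifies intraerythrocytic growth. Cultures at 0.3% parasitemia and 2.5% hematocrit were treated for 72 h; data normalized to DMSO and 0.29 uM artemisinin wells.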
# [2] = qHTS for Inhibitors of Plasmodium falciparum (GB4) proliferation (AID 504315); also: nearly all actives have a fitted effect of over 50% in size
# Outline: (§1)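 Erythrocytes infected with P. falciparum line (0.3% parasitemia, 2.5% hematocrit final) incubated with compounds 72 h at 37 °C, 5% CO2; SYBR Green lysis buffer added, fluorescence read next day. Normalized to 0.29 uM artemisinin and DMSO.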
# [3] = qHTS for Inhibitors of Plasmodium falciparum (HB3) proliferation (AID 504318); also: nearly all actives have a fitted effect of over 60% in size; also: potency is read from the fitted curve at half-maximal effect
# Outline: as §1
# [4] = qHTS for Inhibitors of Plasmodium falciparum (7G8) proliferation (AID 504316); also: nearly all actives have a fitted effect of over 65% in size
# Outline: as §1
# [5] = biological target: Lysosomal alpha-glucosidase (Homo sapiens) (UniProt P10253); experiment: Confirmation of Inhibitors and Activators of Purified Human alpha-Glucosidase (AID 2115; active = well fitted curve in either direction with a large enough effect)
# Outline: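 Purified human enzyme (4 nM) with 4-methylumbelliferyl-alpha-D-glucopyranoside (400 uM), compounds up to 77 uM, in citrate/phosphate buffer pH 5.0 with 0.005% Tween-20. After 20 min at RT, stopped at pH 10; fluorescence ex 365/em 440 nm; AC50 from Hill fits.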
# [6] = biological target: Glucocorticoid receptor (Homo sapiens) (UniProt P04150); experiment: GR-EFC Redistribution (AID 451; calls by dose curve; also: potency is read from the fitted curve at half-maximal effect); conditions: CHO-K1 GR-EFC translocation, beta-gal luminescence, 2 h
# Chain of Glucocorticoid receptor (Homo sapiens) (P04150 whole entry, looked up, the tested form may be a part): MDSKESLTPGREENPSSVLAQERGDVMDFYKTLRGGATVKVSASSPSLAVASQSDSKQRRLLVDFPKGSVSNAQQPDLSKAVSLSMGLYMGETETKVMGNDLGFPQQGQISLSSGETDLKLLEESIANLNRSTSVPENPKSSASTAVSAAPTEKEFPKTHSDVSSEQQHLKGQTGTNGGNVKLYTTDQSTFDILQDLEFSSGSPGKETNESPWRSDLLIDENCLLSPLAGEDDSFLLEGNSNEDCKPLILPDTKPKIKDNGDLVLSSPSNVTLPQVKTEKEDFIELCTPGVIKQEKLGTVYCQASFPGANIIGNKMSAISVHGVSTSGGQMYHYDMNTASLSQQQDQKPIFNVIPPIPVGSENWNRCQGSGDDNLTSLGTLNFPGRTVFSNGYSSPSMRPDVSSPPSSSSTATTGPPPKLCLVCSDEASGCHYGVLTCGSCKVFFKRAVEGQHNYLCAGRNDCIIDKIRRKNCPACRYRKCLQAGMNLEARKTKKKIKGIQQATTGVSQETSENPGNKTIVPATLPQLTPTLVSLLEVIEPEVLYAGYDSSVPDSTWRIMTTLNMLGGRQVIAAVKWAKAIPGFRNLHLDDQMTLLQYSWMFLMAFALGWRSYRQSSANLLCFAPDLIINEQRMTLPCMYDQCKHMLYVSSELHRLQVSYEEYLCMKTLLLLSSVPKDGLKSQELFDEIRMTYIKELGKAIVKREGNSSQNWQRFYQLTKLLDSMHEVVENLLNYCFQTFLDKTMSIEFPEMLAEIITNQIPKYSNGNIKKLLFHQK
# Outline: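 CHO-K1 cells stably expressing nuclear-localized β-gal enzyme acceptor and GR fused C-terminally to the enzyme donor fragment; ligand-driven nuclear translocation restores β-gal by complementation. Compounds titrated up to 46 uM final, 2 h at 37 °C; luminescence read.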
# [7] = biological target: Mitogen-activated protein kinase 10 (Mus musculus) (UniProt Q61831); experiment: JNK3 AlphaScreen Assay (AID 530; active = well fitted curve in either direction with a large enough effect, not every such curve was filed as active;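 also: kinase came from lysate of stimulated human HepG2 cells; signal reports phosphorylation of biotinylated GST-cJun 1-79 at Ser73 with 10 µM ATP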)
# Outline: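 Inhibitors reduce antibody binding to phosphorylated biotin-cJun, lowering AlphaScreen luminescence. Lysates from HepG2 cells pre-activated by IL-1beta plus TNF-alpha supplied JNK3; compounds were titrated.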
# [8] = biological target: Cytochrome P450 3A4 (Homo sapiens) (UniProt P08684); experiment: qHTS Assay for Activators of Cytochrome P450 3A4 (AID 885); also: nearly all actives have a fitted effect of over 65% in size
# Chain of Cytochrome P450 3A4 (Homo sapiens) (P08684 whole entry, looked up): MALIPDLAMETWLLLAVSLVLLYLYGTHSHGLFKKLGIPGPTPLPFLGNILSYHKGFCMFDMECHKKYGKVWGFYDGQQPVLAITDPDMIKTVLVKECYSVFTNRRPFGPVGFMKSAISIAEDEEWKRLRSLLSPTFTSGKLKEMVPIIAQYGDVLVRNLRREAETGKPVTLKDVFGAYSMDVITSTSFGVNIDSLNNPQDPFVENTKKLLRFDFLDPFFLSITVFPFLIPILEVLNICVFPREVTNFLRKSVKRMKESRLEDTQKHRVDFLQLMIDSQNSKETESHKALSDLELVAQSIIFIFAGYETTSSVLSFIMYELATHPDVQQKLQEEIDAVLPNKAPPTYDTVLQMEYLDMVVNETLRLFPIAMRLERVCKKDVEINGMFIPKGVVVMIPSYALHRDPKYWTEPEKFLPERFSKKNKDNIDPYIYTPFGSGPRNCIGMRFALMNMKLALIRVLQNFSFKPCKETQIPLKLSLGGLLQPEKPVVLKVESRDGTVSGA
# Outline: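 Quantitative HTS format: compounds preincubated with 20nM human CYP3A4 and Luciferin-PPXE substrate at KM, reaction started by NADPH regeneration, stopped after 60 min, luciferase luminescence read 20 min later.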
# [9] = qHTS Assay for Lipid Storage Modulators (AID 1519; calls by dose curve); conditions: Drosophila S3 cells, BODIPY lipid droplet/cell ratio, laser cytometry, cells loaded with oleic acid
# Outline: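 Cells seeded at 5,000 per well were treated with compounds over a concentration series and loaded with oleic acid (400 uM, as added). Lipid droplet fluorescence (488 nm excitation, 500-530 nm channel) was read by laser-scanning cytometry and normalized to 20 uM Triacsin C.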
# [10] = biological target: DNA dC->dU-editing enzyme APOBEC-3G (Homo sapiens) (UniProt Q9HC16); experiment: qHTS for inhibitors of Vif-A3G interactions: Validation (AID 588379)
# Chain of DNA dC->dU-editing enzyme APOBEC-3G (Homo sapiens) (Q9HC16 whole entry, looked up): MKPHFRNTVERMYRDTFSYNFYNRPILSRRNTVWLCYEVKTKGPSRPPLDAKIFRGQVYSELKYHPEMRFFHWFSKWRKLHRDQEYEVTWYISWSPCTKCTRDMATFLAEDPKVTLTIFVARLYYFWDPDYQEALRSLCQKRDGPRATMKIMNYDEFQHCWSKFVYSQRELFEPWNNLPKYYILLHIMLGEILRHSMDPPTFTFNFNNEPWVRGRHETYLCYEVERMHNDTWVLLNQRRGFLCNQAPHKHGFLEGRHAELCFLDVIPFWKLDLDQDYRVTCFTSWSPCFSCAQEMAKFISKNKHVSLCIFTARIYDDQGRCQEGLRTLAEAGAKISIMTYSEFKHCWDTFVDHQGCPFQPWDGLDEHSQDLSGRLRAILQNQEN
# Outline: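 HeLa cells stably expressing Vif and A3G-eYFP, 700 cells/well, incubated overnight at 37 deg C, then exposed to compound overnight at 37 deg C. Inhibition of Vif-mediated degradation read as increased yellow fluorescence (Ex 488/Em 500-530) by laser-scanning cytometry.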
structure (smiles),measurement,setting,value
CC(=O)[C@]12[C@H](c3ccccc3)[C@@H]3CCN(C(=O)N[C@H]1c1ccccc1)[C@@]32C,outcome,[1],inactive
same,outcome,[2],inactive
same,Potency,[3],inactive
CCOC(=O)[C@]12C[C@]3(OC)CCN(C(=O)N[C@@H]1c1ccccc1)[C@@H]32,outcome,[1],inactive
same,outcome,[2],inactive
same,outcome,[4],inactive
same,Potency,[3],inactive
CC(=O)[C@]12C[C@@H]3CCCN(C(=O)N[C@@H]1c1ccccc1)[C@@H]32,outcome,[1],inactive
same,outcome,[2],inactive
same,outcome,[4],inactive
same,Potency,[3],inactive
COC(=O)C1C2CC(C)C(c3ccccc32)N1C(=O)C(F)(F)F (stereo not drawn),outcome,[1],inactive
same,outcome,[2],inactive
same,outcome,[4],inactive
same,Potency,[3],inactive
O[C@H]1[C@H](O)[C@@H](O)CN2CC[C@H](O)[C@H]12,outcome,[5],inactive
COC(=O)[C@@H]1[C@@H](c2ccccc2)[C@H]2C(=O)c3c(OC)cc(OC)cc3O[C@@]12c1ccc(OC)cc1,outcome,[1],inactive
same,outcome,[2],inactive
same,Potency,[3],inactive
COC(=O)C1=C[C@H]([C@@H](C)[C@H](OC)c2ccccc2Br)[C@H]2[C@H]1c1ccccc1N2C,outcome,[1],inactive
same,outcome,[2],inactive
same,outcome,[4],inactive
same,Potency,[3],1.9 µM (active) and inactive
CCOC(=O)[C@@]12[C@@H]3[C@@H](CCN3C(=O)N[C@H]1c1ccccc1)C2(C)C,outcome,[1],inactive
same,outcome,[4],inactive
same,Potency,[3],inactive
COC(=O)[C@@]1(C=C2c3ccc(F)cc3[C@@H](OC)[C@@H]2C)[C@@H]2Oc3ccccc3[C@@H]21,outcome,[1],inactive
same,outcome,[2],inactive
CCOC(=O)[C@]12C[C@@H]3OCCN(C(=O)N[C@@H]1c1ccccc1)[C@@H]32,outcome,[1],inactive
same,outcome,[2],inactive
same,outcome,[4],inactive
same,Potency,[3],inactive
CCOC(=O)[C@]12C[C@]3(C)CCCN(C(=O)N[C@@H]1c1ccccc1)[C@@H]32,outcome,[1],inactive
same,outcome,[2],inactive
same,outcome,[4],inactive
same,Potency,[3],inactive
CCOC(=O)[C@@]12C3[C@@H](CCN3C(=O)N[C@@H]1c1ccccc1)[C@@H]2C (stereo partly drawn),outcome,[1],inactive
same,outcome,[2],inactive
same,outcome,[4],inactive
same,Potency,[3],inactive
COC(=O)[C@@]12Cc3ccccc3[C@H]1C[C@H](C)[C@@H](C)N2C(=O)C(F)(F)F,outcome,[2],inactive
same,outcome,[4],inactive
CC(C)(C)NC[C@@H](O)COc1cccc2[nH]c(C#N)cc12,Potency,[6],> 46 µM (inactive)
same,outcome,[7],inactive
same,Potency,[8],inactive
same,"activity change, negative = inhibition",[9]; at 57.5 µM (top of the series),2.4% (inactive)
same,max response,[9]; measured here: cell count channel max response,-20.5%
same,max response,[9]; measured here: lipid channel max response,-17.5%
same,Potency,[10],inactive
CCOC(=O)[C@]12C[C@]3(C)CCN(C(=O)N[C@@H]1c1ccccc1)[C@@H]32,outcome,[1],inactive
same,outcome,[2],inactive
same,outcome,[4],inactive
same,Potency,[3],inactive
